# Source: PubChem BioAssay AID1159580 (chemical genetic matrix, 2015)
# “And” between values parts separate entries of the source, which are not always exact repeats. Identical values can stand only once. In all, about 5,500 compounds went through this assay and about 2,000 (36%) were called active. Inconclusive results (about 18%) are left out. This is one part of the list. Unmarked numbers belong to inactive results. No stated cut-off is given here; in the data, active means normalized growth mostly below about 0.91 (no sharp cut-off); inconclusive means no clear call, values can overlap the other calls; inactive means mostly above about 0.92.
# Test: chemical genetic growth profiling, strain panel (AID 1159580);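 further: tested at 20 µM; growth read once vehicle control cultures reached saturation at 30 °C; 1 = growth at the plate median or of vehicle wells; lower values mean less growth of the strain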
# Settings: S. cerevisiae deletion strains, growth OD
compound,measurement,setting,value
COc1ccc2c(c1)OCC(Cc1ccc(OC)c(O)c1)C2=O (configuration not stated),normalized growth,"locus YAL013W, strain DEP1, hits give low values",0.955
same,normalized growth,"locus YAL021C, strain ccr4, hits give low values",0.993
same,normalized growth,"locus YAL026C, strain drs2, hits give low values",0.965
same,normalized growth,"locus YAL030W, strain snc1, hits give low values",0.953
same,normalized growth,"locus YBL061C, strain skt5, hits give low values",0.961
same,normalized growth,"locus YBR009C, strain hhf1, hits give low values",0.903 (active)
same,normalized growth,"locus YBR021W, strain FUR4, hits give low values",0.873
same,normalized growth,"locus YBR023C, strain chs3, hits give low values",0.929
same,normalized growth,"locus YBR171W, strain sec66, hits give low values",0.937
same,normalized growth,"locus YBR229C, strain ROT2, hits give low values",0.98
same,normalized growth,"locus YBR231C, strain swc5, hits give low values",0.968
same,normalized growth,"locus YBR279W, strain paf1, hits give low values",0.979
same,normalized growth,"locus YCL011C, strain gbp2, hits give low values",0.922
same,normalized growth,"locus YCL016C, strain dcc1, hits give low values",0.939
same,normalized growth,"locus YCL029C, strain bik1, hits give low values",0.952
same,normalized growth,"locus YCL061C, strain MRC1, hits give low values",0.933
same,normalized growth,"locus YCL069W, strain vba3, hits give low values",0.956
same,normalized growth,"locus YCR088W, strain abp1, hits give low values",0.963
same,normalized growth,"locus YDL005C, strain med2, hits give low values",0.959
same,normalized growth,"locus YDL035C, strain GPR1, hits give low values",0.972
same,normalized growth,"locus YDL040C, strain nat1, hits give low values",0.967
same,normalized growth,"locus YDL074C, strain BRE1, hits give low values",0.937
same,normalized growth,"locus YDL101C, strain DUN1, hits give low values",0.942
same,normalized growth,"locus YDL185W, strain tfp1, hits give low values",0.961
same,normalized growth,"locus YDL192W, strain arf1, hits give low values",0.958
same,normalized growth,"locus YDR001C, strain nth1, hits give low values",0.959
same,normalized growth,"locus YDR069C, strain doa4, hits give low values",1.01
same,normalized growth,"locus YDR101C, strain arx1, hits give low values",0.972
same,normalized growth,"locus YDR137W, strain rgp1, hits give low values",0.974
same,normalized growth,"locus YDR159W, strain sac3, hits give low values",0.867
same,normalized growth,"locus YDR162C, strain NBP2, hits give low values",0.982
same,normalized growth,"locus YDR195W, strain ref2",1.23 [resistant] (active)
same,normalized growth,"locus YDR297W, strain sur2, hits give low values",0.963
same,normalized growth,"locus YDR318W, strain mcm21, hits give low values",0.93
same,normalized growth,"locus YDR334W, strain swr1, hits give low values",0.977
same,normalized growth,"locus YDR335W, strain msn5, hits give low values",0.973
same,normalized growth,"locus YDR388W, hits give low values",0.967
same,normalized growth,"locus YDR392W, strain spt3, hits give low values",0.449 (active)
same,normalized growth,"locus YDR502C, strain sam2, hits give low values",0.909 (active)
same,normalized growth,"locus YEL003W, strain gim4, hits give low values",0.933
same,normalized growth,"locus YEL037C, strain rad23, hits give low values",0.964
same,normalized growth,"locus YEL061C, strain CIN8 (second series), hits give low values",0.968
same,normalized growth,"locus YEL061C, strain CIN8, hits give low values",0.978
same,normalized growth,"locus YER015W, strain faa2, hits give low values",0.961
same,normalized growth,"locus YER016W, strain bim1, hits give low values",0.965
same,normalized growth,"locus YER110C, hits give low values",0.931
same,normalized growth,"locus YER111C, strain swi4, hits give low values",0.962
same,normalized growth,"locus YER155C, strain BEM2 (second series), hits give low values",0.757 (active)
same,normalized growth,"locus YER155C, strain BEM2, hits give low values",0.963
same,normalized growth,"locus YER167W, strain BCK2, hits give low values",0.981
same,normalized growth,"locus YFR010W, strain ubp6, hits give low values",0.989
same,normalized growth,"locus YGL078C, strain dbp3, hits give low values",0.92 (active)
same,normalized growth,"locus YGL086W, strain mad1, hits give low values",0.934
same,normalized growth,"locus YGL167C, strain pmr1, hits give low values",0.939
same,normalized growth,"locus YGL173C, strain kem1, hits give low values",0.924
same,normalized growth,"locus YGL227W, strain vid30, hits give low values",0.964
same,normalized growth,"locus YGL240W, strain doc1, hits give low values",0.821 (active)
same,normalized growth,"locus YGL248W, strain PDE1, hits give low values",0.9
same,normalized growth,"locus YGL253W, strain hxk2, hits give low values",0.91 (active)
same,normalized growth,"locus YGR078C, strain PAC10, hits give low values",0.914
same,normalized growth,"locus YGR135W, strain pre9, hits give low values",0.868 (active)
same,normalized growth,"locus YGR252W, strain gcn5, hits give low values",0.78
same,normalized growth,"locus YHR013C, strain ard1, hits give low values",0.956
same,normalized growth,"locus YHR027C, strain rpn1, hits give low values",0.944
same,normalized growth,"locus YHR030C, strain SLT2, hits give low values",0.978
same,normalized growth,"locus YHR079C, strain IRE1 (second series), hits give low values",0.964
same,normalized growth,"locus YHR079C, strain IRE1, hits give low values",0.983
same,normalized growth,"locus YHR094C, strain hxt1, hits give low values",0.969
same,normalized growth,"locus YHR129C, strain ARP1, hits give low values",0.966
same,normalized growth,"locus YHR142W, strain chs7, hits give low values",0.872 (active)
same,normalized growth,"locus YHR200W, strain rpn10, hits give low values",0.975
same,normalized growth,"locus YIL066C, strain RNR3, hits give low values",0.975
same,normalized growth,"locus YIL073C, strain SPO22, hits give low values",0.881
same,normalized growth,"locus YIL125W, strain kgd1, hits give low values",0.969
same,normalized growth,"locus YIR030C, strain dcg1, hits give low values",0.942
same,normalized growth,"locus YJL092W, strain hpr5, hits give low values",0.968
same,normalized growth,"locus YJL095W, strain BCK1 (second series), hits give low values",0.94
same,normalized growth,"locus YJL095W, strain BCK1, hits give low values",0.903 and 1
same,normalized growth,"locus YJL115W, strain asf1, hits give low values",0.969
same,normalized growth,"locus YJL129C, strain trk1, hits give low values",0.886
same,normalized growth,"locus YJL134W, strain LCB3, hits give low values",0.981
same,normalized growth,"locus YJL154C, strain vps35, hits give low values",0.964
same,normalized growth,"locus YJL164C, strain tpk1, hits give low values",0.933
same,normalized growth,"locus YJL166W, strain qcr8, hits give low values",0.844 (active)
same,normalized growth,"locus YJL168C, strain set2, hits give low values",0.958
same,normalized growth,"locus YJL187C, strain SWE1 (second series), hits give low values",0.926
same,normalized growth,"locus YJL187C, strain SWE1, hits give low values",0.983
